According to article PMC10156912:

Key:
[1] = target: PHD finger protein 12 (UniProt Q96QT6); experiment: other; cross-linking mass spectrometry; other
[2] = target: Histone deacetylase 2 (UniProt Q92769); experiment: cross-link between two proteins; cross-linking mass spectrometry
Histone deacetylase 2, sequence (Q92769 whole entry): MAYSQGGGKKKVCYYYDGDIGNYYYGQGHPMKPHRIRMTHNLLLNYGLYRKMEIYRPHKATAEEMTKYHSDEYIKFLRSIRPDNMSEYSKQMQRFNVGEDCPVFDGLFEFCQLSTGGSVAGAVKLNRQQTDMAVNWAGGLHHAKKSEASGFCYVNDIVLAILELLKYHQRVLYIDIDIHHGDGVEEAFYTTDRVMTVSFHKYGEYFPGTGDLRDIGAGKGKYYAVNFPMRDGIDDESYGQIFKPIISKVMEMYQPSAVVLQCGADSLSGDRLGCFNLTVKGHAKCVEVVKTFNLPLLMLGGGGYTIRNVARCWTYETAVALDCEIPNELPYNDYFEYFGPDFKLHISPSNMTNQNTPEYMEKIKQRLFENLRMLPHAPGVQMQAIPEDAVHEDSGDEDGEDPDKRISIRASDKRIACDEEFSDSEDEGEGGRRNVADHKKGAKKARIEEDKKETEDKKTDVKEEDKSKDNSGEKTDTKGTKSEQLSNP

PHD finger protein 12, sequence (Q96QT6 whole entry): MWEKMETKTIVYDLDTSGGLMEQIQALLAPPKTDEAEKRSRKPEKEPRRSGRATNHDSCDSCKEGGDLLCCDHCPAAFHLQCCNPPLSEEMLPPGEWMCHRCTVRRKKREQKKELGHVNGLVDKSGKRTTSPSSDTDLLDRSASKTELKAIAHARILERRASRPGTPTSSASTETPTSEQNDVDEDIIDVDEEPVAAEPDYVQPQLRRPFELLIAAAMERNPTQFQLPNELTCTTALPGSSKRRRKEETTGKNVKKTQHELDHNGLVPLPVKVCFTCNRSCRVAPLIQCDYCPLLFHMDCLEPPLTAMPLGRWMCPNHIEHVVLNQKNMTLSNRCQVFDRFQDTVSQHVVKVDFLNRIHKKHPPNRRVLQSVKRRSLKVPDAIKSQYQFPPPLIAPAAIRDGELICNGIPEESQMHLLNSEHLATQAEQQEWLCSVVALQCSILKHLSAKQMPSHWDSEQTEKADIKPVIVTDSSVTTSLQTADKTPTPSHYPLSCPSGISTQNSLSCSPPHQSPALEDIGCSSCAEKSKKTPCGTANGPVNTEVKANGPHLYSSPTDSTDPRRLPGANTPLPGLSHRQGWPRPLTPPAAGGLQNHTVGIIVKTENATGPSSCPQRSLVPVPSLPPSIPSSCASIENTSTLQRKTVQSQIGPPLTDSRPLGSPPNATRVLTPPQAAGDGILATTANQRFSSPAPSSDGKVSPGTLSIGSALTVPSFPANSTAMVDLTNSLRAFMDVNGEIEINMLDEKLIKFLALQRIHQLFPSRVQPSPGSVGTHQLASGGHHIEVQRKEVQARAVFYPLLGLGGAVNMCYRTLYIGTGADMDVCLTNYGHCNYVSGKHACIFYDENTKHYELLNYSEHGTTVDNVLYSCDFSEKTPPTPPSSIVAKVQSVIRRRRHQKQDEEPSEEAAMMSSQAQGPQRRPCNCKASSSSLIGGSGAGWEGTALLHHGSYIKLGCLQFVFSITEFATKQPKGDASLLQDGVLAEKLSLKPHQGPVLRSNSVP

Paired amphipathic helix protein Sin3b, O75182
listed as a hit [1]: yes
listed as a hit [2]: yes
